In all, about 310,000 compounds went through this assay and about 3,800 (1.2%) were called active.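 Rule for the calls: active = ratio B-score over 3 SD below the library mean, with starting fluorescence within 5 SD of its mean; inactive = the rest, inconclusive results apart.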 For the sample, actives were picked, then their nearest neighbours and some compounds at random.
Biological target: Potassium channel subfamily K member 9 (Homo sapiens) (UniProt Q9NPC2)
Assay: blockers of human TASK-3 (KCNK9) channel – HEK293 cells, thallium flux, primary screen (AID 488922);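 for B-score: negative B-score means less thallium flux so channel inhibition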
Conditions: HEK293 KCNK9, FluxOR thallium flux fluorescence, at 10 µM; stronger effect = lower value

Sequence of Potassium channel subfamily K member 9 (Homo sapiens) (Q9NPC2 whole entry, looked up): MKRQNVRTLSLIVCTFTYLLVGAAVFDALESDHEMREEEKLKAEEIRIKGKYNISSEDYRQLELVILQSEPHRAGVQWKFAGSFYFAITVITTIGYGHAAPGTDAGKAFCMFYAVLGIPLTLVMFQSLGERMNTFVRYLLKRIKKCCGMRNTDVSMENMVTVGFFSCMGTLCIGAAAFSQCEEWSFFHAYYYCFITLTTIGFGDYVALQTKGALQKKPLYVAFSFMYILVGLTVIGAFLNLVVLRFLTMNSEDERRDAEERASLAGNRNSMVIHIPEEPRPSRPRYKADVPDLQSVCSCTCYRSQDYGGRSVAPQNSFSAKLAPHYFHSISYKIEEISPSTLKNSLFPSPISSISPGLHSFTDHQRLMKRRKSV

Compound | B-score
CCOC(=O)c1cc(C(=O)Nc2ccc(S(=O)(=O)Nc3ccc(OC)cc3)cc2)nn1C | inactive
CC(=O)c1ccc(NC(=O)CCNS(=O)(=O)c2cc(Br)cnc2N)cc1 | inactive
CCn1c(Cc2cccs2)nnc1SCC(=O)c1ccc(C)cc1 | inactive
CCCCCCCC(=O)NC(Nc1ccccc1OC)C(Cl)(Cl)Cl (stereo unspecified) | inactive
CCCNC(=O)CN(Cc1ccccc1F)S(=O)(=O)c1ccc(C)cc1 | inactive
CCC1CCCCN1C(=O)Nc1cccc(NC(=O)N2CCCCC2CC)c1 (stereo unspecified) | -7.72 (active)
CCNC(=O)CSc1nc(-c2ccccc2)cs1 | inactive
Cn1ncc2c(N3CCCCC3)nc(NCCCO)nc21 | inactive
CCOC(=O)c1[nH]c(C)c(C(=O)OCC(=O)N2c3ccccc3CC2C)c1C (stereo unspecified) | inactive
CCOc1ccc(NC(=O)CN(C)C(=O)COc2cccc(CC)c2)cc1OCC | inactive
O=C(CSc1ccccc1)Nc1cc(Cl)ccc1Oc1ccccc1 | -8.08 (active)
Cc1ccc(N2C(=O)C(NC(=O)c3c(F)cccc3F)(C(F)(F)F)C3=C2CC(C)(C)CC3=O)cc1 (stereo unspecified) | inactive
O=C(CNCCC1=CCCCC1)Nc1ccccc1N1CCCCCC1 | -8.91 (active)
COc1ccc(C(=O)NN2C(=O)C3C(c4ccccc4)C=CC(c4ccccc4)C3C2=O)cc1 (stereo unspecified) | -8.93 (active)
COc1ccc2[nH]c(=O)c(C3c4cc(OC)c(OC)cc4CCN3C(=O)c3ccco3)cc2c1 (stereo unspecified) | inactive
CCC(=O)N1CCN(c2ccccc2NC(=O)COc2cccc(C)c2C)CC1 | inactive
Cc1ccc(CN(N=Nc2nonc2N)c2nonc2N)c(C)c1 | -10.2 (active)
O=C1CCN(Cc2ccc([N+](=O)[O-])cc2)CCN1[C@H](CO)Cc1ccccc1 | inactive
COc1cccc(-c2cc3nc4c(c(N5CCC6(CC5)OCCO6)n3n2)CCCC4)c1 | -9.24 (active)
OC(c1ccc(Cl)cc1)C(CN1CCOCC1)c1ccccc1 (stereo unspecified) | inactive
COc1ccc(-c2cnc(SCCNC(=O)c3ccc4c(c3)OCO4)[nH]2)cc1 | inactive
COc1ccc(C2CC(c3cccs3)=NN2c2ccc(F)cc2)cc1OC (stereo unspecified) | -7.88 (active)
O=C(NCc1ccncc1)c1ccc(NS(=O)(=O)c2cccc([N+](=O)[O-])c2)cc1 | inactive
COc1ccccc1N1CC(C(=O)Nc2nnc(SCC(=O)NCC3CCCO3)s2)CC1=O (stereo unspecified) | inactive
COC(=O)c1cn(CC(=O)NCc2cccs2)c2ccccc12 | inactive
Cc1ccc(CCNC(=O)c2ccc3nc4ccccc4c(=O)n3c2)cc1 | inactive

Compound | B-score
CCN(CC)C(=O)CN(c1cccc([N+](=O)[O-])c1)S(=O)(=O)c1ccccc1 | inactive
CCC(C)C(=O)Nc1ccccc1N1CCN(c2ccc(F)cc2)CC1 (stereo unspecified) | inactive
Cc1cc2ccccn2c1C(=O)c1cccc(F)c1 | -13.4 (active)
Cn1cc(CCC(=O)NCc2ccc3c(c2)OCO3)c2ccccc21 | inactive
O=C(CCc1n[nH]c(=O)[nH]c1=O)N/N=C/c1ccc(Br)o1 | inactive
CCCCCOC(=O)C1=C(C)Nc2nnnn2C1c1ccc(OC)c(OC)c1OC (stereo unspecified) | inactive
O=C(Nc1ccc(S(=O)(=O)Nc2ccccn2)cc1)c1ccccc1 | inactive
CCOC(=O)c1sc(=S)n2c1[nH]c(=O)c1ccc(C(=O)OC)cc12 | inactive
Cc1ccc2nc3c(cc(C(=O)NCCc4ccccc4)c(=N)n3CC3CCCO3)c(=O)n2c1 (stereo unspecified) | inactive
CCCCCCCCC(=O)NCCOc1ccccc1 | inactive
Cc1cc(C)c(C)c(S(=O)(=O)N2CCN(C(=O)c3ccc4c(=O)n5c(nc4c3)CCC5)CC2)c1C | inactive
CCC(C)NC(=O)c1nn(C)c(=O)c2ccccc12 (stereo unspecified) | inactive
COc1ccc(OC)c(C(=O)c2coc3ccc(O)c(CN4CCOCC4)c23)c1 | inactive
O=C(CSc1ncnc2scc(-c3ccccc3)c12)NCc1ccc2c(c1)OCO2 | -6.9 (active)
NC(=O)C1=C[C@@H](c2csc3ccccc23)C[C@@H](OCc2ccc(CO)cc2)O1 | inactive
c1ccc(C2CNCc3c2ccc2ccccc32)cc1 (stereo unspecified) | inactive
Nc1c(-c2ccccc2)nnn1Cc1ccccc1 | inactive
CC(/C=N/NC(=O)c1cc(-c2ccc3ccccc3c2)n[nH]1)=C\c1ccco1 | -6.63 (active)
CCOC(=O)c1ccc(NC(=O)Cc2cccs2)cc1 | inactive
O=C(c1ccc(F)cc1)N1CCC(C(=O)N2CCN(S(=O)(=O)c3ccccc3Br)CC2)CC1 | inactive
COc1ccc(NC(=O)c2sc3nc(C)nc(N4CCN(c5ccccn5)CC4)c3c2C)c(OC)c1 | inactive
COc1ccc(C2CC(c3cccs3)=NN2c2ccccc2)cc1 (stereo unspecified) | -11.3 (active)
CCc1ccccc1NC(=S)Nc1cc(OC)c(NC(=O)C(C)C)cc1OC | inactive
O=C(CN1CCN(c2nc(-c3ccccc3)cs2)CC1)NCc1ccc2c(c1)OCO2 | inactive
Cc1ccccc1C(=O)Nc1ccccc1Sc1ccccc1 | inactive
Cc1sc2nc(CSCC(=O)NC3CCCCC3)[nH]c(=O)c2c1C | inactive

Compound | B-score
CCN(CC)CC1(O)CCN(C(=O)c2ccc(Cl)c(Cl)c2)CC1 | inactive
Cc1ccc(CN(Cc2cccnc2)C(=S)Nc2cc(Cl)ccc2C)cc1 | -7.5 (active)
Cc1ccc(S(=O)(=O)N(CC(=O)Nc2cccnc2)c2ccc(Br)cc2)cc1 | inactive
O=C(COC(=O)c1c2c(nc3ccccc13)CCCC2)c1ccc(Br)s1 | -9.29 (active)
CCC(C)c1ccc(NC(=S)N2CCCC2)cc1 (stereo unspecified) | inactive
COC(=O)c1sccc1NC(=O)c1cc(OC)c(OC)c(OC)c1 | inactive
CCOCCCNC(=O)Cc1cc(=O)[nH]c(=O)[nH]1 | inactive
COc1cccc(-c2cc(C(=O)N3CCN(c4ccccc4OC)CC3)no2)c1 | inactive
CNC(C)C#Cc1ccc2sc3cc(OC)c(OC)cc3c(=O)c2c1 (stereo unspecified) | inactive
O=C(/C=C/c1cccs1)c1cc(Cl)ccc1OC(=O)N1CCOCC1 | inactive
COc1ccc(NC(=O)CN(C)CC(=O)Nc2cccc(C(F)(F)F)c2)cc1 | -11.5 (active)
O=C(NCc1cc(F)cc(C(F)(F)F)c1)C1CCC(=O)N(C2CCCC2)C1 (stereo unspecified) | inactive
COc1ccccc1C(=O)NN1C(=O)C2C3C=CC(O3)C2C1=O (stereo unspecified) | inactive
c1ccc(CCn2nnnc2CN2CCN(C3CCCC3)CC2)cc1 | inactive
Cc1cc(C=O)c(C)n1-c1ccc(NC2CCCCC2)c([N+](=O)[O-])c1 | -24.9 (active)
CC(C)Cn1c(N)c(C(=O)COC(=O)CN2C(=O)C3CC=CCC3C2=O)c(=O)n(C)c1=O (stereo unspecified) | inactive
O=C(COc1ccc([N+](=O)[O-])cc1Cl)Nn1cnnc1 | inactive
COc1cc(NC(=O)c2ccccc2)c(OC)cc1NC(=O)Cc1ccccc1 | inactive
COc1ccc(-c2nc(N)ncc2-c2ccc(Cl)cc2)c(O)c1 | inactive
c1ccc(C2c3[nH]c4ccccc4c3CCN2Cc2cccn2-c2cccnc2)nc1 (stereo unspecified) | inactive
Cc1ccc(-n2c(SCC(=O)Nc3ncc(Cl)cc3Cl)nc3ccccc32)cc1 | inactive
NC(=O)c1c(NC(=O)c2ccccc2)sc2c1CCCC2 | inactive
Cc1ccc(C(=O)Nc2ccc(C)c(S(=O)(=O)N(C)C)c2)s1 | inactive
CCO[C@H]1OC(C(=O)NCc2ccccc2)=C[C@@H](c2coc3ccccc3c2=O)[C@@H]1CCCO | inactive
CCn1c(SCC(=O)Nc2cc(C)c(Cl)cc2OC)nnc1-c1ccco1 | inactive
Cc1csc(/N=C/N(C)C)c1C#N | inactive

Compound | B-score
CCOCCCNc1nc(-c2ccccc2)nc2ccccc12 | inactive
FC(F)(F)c1cc(-c2ccco2)nc(NCc2ccc(Cl)cc2)n1 | -8.22 (active)
COc1ccc(/C=N/NC(=O)c2ccc3c(c2)OCCO3)c(OC)c1 | inactive
N#Cc1ccc(C(c2nnnn2CCc2ccccc2)N2CCCCCC2)cc1 (stereo unspecified) | -7.47 (active)
CC(Sc1nc2cc(Cl)ccc2s1)C(=O)Nc1ccc2c(c1)OCO2 (stereo unspecified) | -7.35 (active)
c1ccc(-c2nc(NCc3ccco3)c3ccccc3n2)cc1 | -6.58 (active)
CN(C)Cc1ccccc1C1(O)c2ccccc2CSc2ccccc21 (stereo unspecified) | -6.84 (active)
Cc1cccc2cc(CN(Cc3ccc4c(c3)OCO4)Cc3nnnn3C3CCCC3)c(=O)[nH]c12 | inactive
O=C(N/N=C/c1c[nH]c2ccccc12)c1cc2ccccc2o1 | inactive
CC(Sc1nnnn1C)C(=O)NC(=O)NC1CCCCC1 (stereo unspecified) | inactive
COc1ccccc1NC(=O)c1cc(Cl)nnc1Cl | inactive
COc1ccc(OCC(=O)Nc2ccc(NC(=O)c3ccco3)c(C)c2)cc1 | inactive
Cc1ccc(-c2csc(N3CCN(c4cc5c(cc4Cl)nc(-c4ccncc4)n5CCOCCO)CC3)n2)cc1 | inactive
Cc1cccc(NC(=O)CSc2nnc(CCCCCNC(=O)OC(C)(C)C)o2)c1C | inactive
Cc1cc(C)c(C)c(S(=O)(=O)Nc2ccc(O)cc2)c1C | inactive
CC(C)(C)c1ccc(C(=O)NCc2ccco2)cc1 | inactive
CCOC(=O)c1sc(=NC(=O)c2ccc(Br)cc2)n(C)c1C | inactive
COc1ccc(C)cc1NC(=O)Nc1ccccc1SC | inactive
COC(=O)Nc1ncc(CN2CCCCC2)s1 | inactive
O=[N+]([O-])c1ccc2c(c1)Nc1nc3ccccc3nc1N2 | inactive
C[C@H](NC(=O)c1nc[nH]c1C(=O)NCC(=O)OC(C)(C)C)C(=O)OCc1ccccc1 | inactive
COc1ccc(Br)cc1CN(C)CC(=O)Nc1cc(Cl)cc(Cl)c1 | inactive
O=C(CN1CCN(Cc2ccccc2)CC1)Nc1ccc(F)c(F)c1 | inactive

— PubChem BioAssay AID488922 (Johns Hopkins Ion Channel Center, 2010)
